YB-1 expr inh = YB-1 expression inhibition; 30,000 tested, 0.37% active; delta delta Cp (YB-1 minus CDIP) (concentration not given with the values); U2OS, qRT-PCR YB-1 vs CDIP delta delta Cp, 16 h; active compounds read high; zero = DMSO, each unit about twofold;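 active means delta delta Cp rounded down to an integer at or above 3, about 3 SD of DMSO wells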;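 further: higher means less YB-1 transcript or more CDIP transcript relative to DMSO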
U2OS ROS induce = raises reactive oxygen species in U2OS cancer cells; U2OS ROS induction, H2DCF-DA fluorescence; ROS induction (% of piperlongumine), % at 10 µM; 46,000 tested, 2% active; in the data active means ROS induction above about 79%, passing the limit was not always enough;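 further: 0% = DMSO vehicle median and 100% = reference compound median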
Starred values were filed as active, the others as inactive; ? = inconclusive; · = no result given. Hits are enriched below; roughly 2.3% of the tested compounds scored in any of these assays.

SMILES | YB-1 expr inh | U2OS ROS induce
C[C@@H]1CN([C@H](C)CO)C(=O)c2cccc(NC(=O)c3nc4ccccc4s3)c2O[C@H]1CN(C)Cc1ccc(C(=O)Nc2ccccc2N)cc1 | -0.27 | 150*
CN1CCc2c(-c3cccs3)nc(OCc3ccccc3Br)c(C#N)c2C1 | 0.13 | 168*
COc1ccc(C)cc1NC(=O)CSc1nnc(-c2ccc(Cl)c(Cl)c2)n1C | · | 9
COC(=O)C(CC#Cc1ccc2c(c1)[C@]1(C(=O)N2)[C@H](C(=O)NC[C@H](O)c2ccccc2)[C@H]2C(=O)O[C@H](c3ccccc3)[C@H](c3ccccc3)N2[C@@H]1c1ccccc1OCCO)C(=O)OC | 0.14 | 113*
CC(C)(C)C(=O)CSc1ncnc2sc3c(c12)CCCC3 | · | 30
C[C@@H]1CN([C@H](C)CO)C(=O)c2cccc(NS(C)(=O)=O)c2O[C@H]1CN(C)Cc1ccc(-c2ccccc2)cc1 | -0.48 | 2
CC(C)(C)c1ccc(NC(=O)c2ccc(N3C(=O)CSCC3=O)cc2)cc1 | · | 150*
CCOC(=O)c1sc2sc(C(=O)OCC)c(-c3ccc(Cl)cc3)c2c1N | 0.083 | 93*
C[C@@H]1CN([C@H](C)CO)C(=O)CCCn2nncc2CO[C@@H]1CN(C)C(=O)c1ccc2ccn(C)c2c1 | 0.08 | -7
O=C1c2ccccc2C2=Nc3ccccc3SC(c3ccc(F)cc3)C12 (configuration not stated) | · | 21
CCOC(=O)c1cnc2c(C)cc(C)cc2c1Nc1ccc(S(=O)(=O)Nc2ncccn2)cc1 | · | 17
Cc1oc2c(c1C(=O)NCCc1ccccc1)C(=O)c1ccccc1C2=O | -0.34 | -11
Cc1cc(-n2c(=S)sc3c(=O)n(-c4ccc(F)cc4)c(SCC#N)nc32)ccc1Cl | · | 30
CC(NC(=O)c1cnn2c(C(F)(F)F)cc(-c3cccs3)nc12)c1ccccc1 (configuration not stated) | · | 85*
COc1cc(C(=O)Nc2ccc(Oc3ncnc4sc(C)c(C)c34)cc2)cc(OC)c1OC | · | 104*
CN1C2CC[C@H]1CC(OC(=O)C(O)c1ccccc1)C2 (some centres not stated) | 0.32 | -7
Cc1ccc(S(=O)(=O)Nc2ccc3c(c2)C(=O)N([C@H](C)CO)C[C@H](C)[C@H](CN(C)S(=O)(=O)c2ccc(C)cc2)OCCCC[C@@H](C)O3)cc1 | -0.94 | 19
O=S(=O)(c1ccc(Cl)cc1)N1CCc2ccccc21 | -0.24 | 87*
CSc1nc2c(Cl)cccc2c2c1c(=O)[nH]n2C | · | 17
C[C@H]1CN([C@@H](C)CO)C(=O)c2cc(NC(=O)C3CCCCC3)ccc2O[C@@H]1CN(C)Cc1ccc(-c2ccccc2)cc1 | -0.24 | ?
C[C@H]1CN([C@@H](C)CO)C(=O)Cc2cc(NC(=O)CCN3CCOCC3)ccc2O[C@@H]1CN(C)Cc1ccc(Oc2ccccc2)cc1 | 0.036 | 18
COC(=O)C(CC#Cc1ccc2c(c1)[C@]1(C(=O)N2)[C@H](c2ccccc2OCCO)N2[C@H](c3ccccc3)[C@H](c3ccccc3)OC(=O)[C@H]2[C@@H]1C(=O)N1CCc2cc(OC)c(OC)cc2C1)C(=O)OC | -0.24 | 175*
O=C(Nc1ccc(OCc2ccccc2)cc1)N1CCN(c2ccccn2)CC1 | · | -15
C[C@H](CO)N1C[C@H](C)[C@H](CN(C)CC2CC2)OCc2cnnn2CCCC1=O | 0.012 | 137*
CCOC(=O)c1c(CNC(C)C)oc2ccc(OC)cc12 | 10* | 27
SMILES | YB-1 expr inh | U2OS ROS induce
Cc1cc(Br)c(S(=O)(=O)C(C)(C)C)c(Br)c1 | · | -13
Cc1ccc(CCNC(=O)C2CCN(c3nc4ccccc4o3)CC2)cc1 | · | -1
Cc1cccc(C2Sc3ccccc3N=C3c4ccccc4C(=O)C32)c1 (configuration not stated) | 0.085 | 106*
S=C(c1cn(Cc2ccccc2)c2ccccc12)N1CCCCC1 | · | 5
COc1ccccc1C(=O)N1CCN(c2ccc([N+](=O)[O-])c(NCc3ccco3)c2)CC1 | · | 55
C[C@H](CO)N1C[C@H](C)[C@@H](CN(C)Cc2ccc(Oc3ccccc3)cc2)Oc2ccc(NC(=O)C3CCCCC3)cc2C1=O | 0.57 | 84*
C[C@H]1CN([C@@H](C)CO)C(=O)c2cccc(NC(=O)c3nc4ccccc4s3)c2O[C@H]1CN(C)Cc1ccccc1 | 0.21 | 11
Cc1[nH]c(=O)[nH]c(=O)c1S(=O)(=O)N1c2ccccc2CC1C (configuration not stated) | · | 8
CC(C)NC(=O)Nc1ccc2c(c1)C(=O)N([C@H](C)CO)C[C@H](C)[C@H](CN(C)C(=O)Cc1ccccc1)OCCCC[C@@H](C)O2 | -0.22 | 6
C=CCn1c(-c2ccccc2Cl)nc2ccccc21 | · | -5
CSc1sc(-c2ccnc(SCC(=O)C(C)(C)C)n2)c2c1C(=O)CC(C)(C)C2 | -0.32 | 139*
C[C@@H]1CCCCO[C@@H](CN(C)C)[C@@H](C)CN([C@H](C)CO)C(=O)c2cc(NS(=O)(=O)c3ccc(F)cc3)ccc2O1 | 0.19 | -5
C[C@@H]1CN([C@@H](C)CO)C(=O)c2cc(NC(=O)Cc3ccccc3)ccc2O[C@H]1CN(C)C(=O)Nc1ccc(C(F)(F)F)cc1 | -0.31 | 9
O=C(O)c1ccccc1C(=O)N1CCc2ccccc21 | · | -15
CSc1ccc(S(=O)(=O)Nc2c(C)cc(OCC(=O)N3CCOCC3)cc2C)cc1 | · | -7
COC(=O)/C=C1/C(=O)N/C(=N\c2nc(C)cc(C)n2)N1c1cccc(C)c1 | -0.13 | 103*
Cc1cc(N2C(=O)CCC2=O)no1 | · | -17
Cc1cc(-c2ccccc2)nc(SCc2ccccc2)c1C#N | · | 2
CCn1cc(CN(Cc2ccccc2)C(=S)Nc2cc(C)ccc2C)c2ccccc21 | · | -27
O=C(NCCc1ccsc1)c1cnn2ccccc12 | · | 4
N#Cc1c(-c2ccccc2)cc(-c2ccccc2)nc1SCC(O)CS(=O)Cc1ccccc1 (configuration not stated) | · | 144*
C[C@H]1CN([C@@H](C)CO)C(=O)c2cccc(NS(C)(=O)=O)c2O[C@@H]1CN(C)Cc1ccc(-c2ccccc2)cc1 | 0.18 | 98*

Screens as filed in PubChem BioAssay.
